Test results published in publication PMC7862700, “An all-to-all approach to the identification of sequence-specific readers for epigenetic DNA modifications on cytosine”.

Columns and labels:
Assay in all cases: DAPPL (digital affinity profiling via proximity ligation, sequencing); 10 mM Tris-HCl pH 7.5, 50 mM NaCl, 1 mM DTT, 4% glycerol, room temperature, 30 min; GST-TFs on glutathione beads, 16-mer random dsDNA library, 0.1% formaldehyde crosslink after washing; high values mean tight binding
Details in all cases: protein: recombinant; tags: N-terminal GST; dsDNA, one strand shown
ELF1 = ELF1 (Homo sapiens, UniProt P32519 1-619)
How it was run: (§1)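 The binding signal reported is, for every hexamer, its read frequency for a factor over its read frequency for the tag-only sample. Reads came from pools of yeast-expressed, GST-fused human transcription factors on glutathione beads, barcoded with DNA and mixed with that sample, which were incubated with 200 nmole of a random double-stranded 16-mer DNA library in Tris/NaCl/DTT/glycerol buffer at room temperature for 30 min. After washing, the pools were crosslinked with 0.1% formaldehyde, proximity-ligated with BsaI/T4 ligase for 1 h at 37 °C, PCR-amplified and sequenced on an Illumina NextSeq500.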

EHF = biological target: T1, EHF (Homo sapiens, UniProt Q9NZC4 1-300)
T1 sequence: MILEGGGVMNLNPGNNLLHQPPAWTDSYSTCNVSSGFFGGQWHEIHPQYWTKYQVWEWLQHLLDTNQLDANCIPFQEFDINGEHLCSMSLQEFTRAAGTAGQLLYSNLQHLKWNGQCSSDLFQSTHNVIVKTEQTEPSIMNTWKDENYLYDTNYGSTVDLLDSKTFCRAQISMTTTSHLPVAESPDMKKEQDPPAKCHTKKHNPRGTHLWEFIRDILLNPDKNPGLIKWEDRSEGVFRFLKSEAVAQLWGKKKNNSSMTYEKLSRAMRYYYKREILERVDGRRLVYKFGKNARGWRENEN
How it was run: as §1

ELK4 = biological target: T2, ELK4 (Homo sapiens, UniProt P28324-2 1-405)
T2 sequence: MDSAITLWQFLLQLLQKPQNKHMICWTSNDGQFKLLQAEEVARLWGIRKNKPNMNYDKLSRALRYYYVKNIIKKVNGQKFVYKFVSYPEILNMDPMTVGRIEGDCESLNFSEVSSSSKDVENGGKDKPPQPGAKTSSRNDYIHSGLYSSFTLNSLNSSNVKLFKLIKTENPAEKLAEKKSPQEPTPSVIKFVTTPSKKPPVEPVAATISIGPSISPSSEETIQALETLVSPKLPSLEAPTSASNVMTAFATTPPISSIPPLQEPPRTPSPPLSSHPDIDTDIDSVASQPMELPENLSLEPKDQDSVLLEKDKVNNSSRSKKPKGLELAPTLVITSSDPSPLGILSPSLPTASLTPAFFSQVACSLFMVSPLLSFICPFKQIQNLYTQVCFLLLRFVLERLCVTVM
How it was run: as §1

ETV2 = biological target: T3, ETV2 (Homo sapiens, UniProt O00321 1-342)
T3 sequence: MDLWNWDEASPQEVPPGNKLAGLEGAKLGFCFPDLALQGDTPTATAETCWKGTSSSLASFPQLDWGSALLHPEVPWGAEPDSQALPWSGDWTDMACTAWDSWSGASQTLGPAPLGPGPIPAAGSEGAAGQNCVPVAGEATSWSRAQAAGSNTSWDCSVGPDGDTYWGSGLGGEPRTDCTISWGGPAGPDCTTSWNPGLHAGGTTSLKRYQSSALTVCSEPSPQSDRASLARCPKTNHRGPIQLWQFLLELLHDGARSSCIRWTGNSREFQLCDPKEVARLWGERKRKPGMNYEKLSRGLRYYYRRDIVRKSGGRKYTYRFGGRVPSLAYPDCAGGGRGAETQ
How it was run: as §1

ELF3 = biological target: T4, ELF3 (Homo sapiens, UniProt P78545 1-371)
T4 sequence: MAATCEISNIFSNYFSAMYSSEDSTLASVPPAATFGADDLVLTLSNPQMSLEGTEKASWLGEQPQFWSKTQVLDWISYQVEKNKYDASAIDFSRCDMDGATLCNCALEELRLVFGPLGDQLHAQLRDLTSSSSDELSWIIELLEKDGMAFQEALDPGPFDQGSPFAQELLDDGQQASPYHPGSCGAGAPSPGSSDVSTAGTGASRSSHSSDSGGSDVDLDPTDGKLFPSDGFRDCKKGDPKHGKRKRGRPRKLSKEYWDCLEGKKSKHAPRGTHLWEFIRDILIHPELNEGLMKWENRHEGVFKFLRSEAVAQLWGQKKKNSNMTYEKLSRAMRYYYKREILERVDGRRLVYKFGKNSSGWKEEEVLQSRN
How it was run: as §1

ETV1 = ETV1 (Homo sapiens, UniProt P50549 1-477)
How it was run: as §1

SPDEF = biological target: T5, SPDEF (Homo sapiens, UniProt O95238 1-335)
T5 sequence: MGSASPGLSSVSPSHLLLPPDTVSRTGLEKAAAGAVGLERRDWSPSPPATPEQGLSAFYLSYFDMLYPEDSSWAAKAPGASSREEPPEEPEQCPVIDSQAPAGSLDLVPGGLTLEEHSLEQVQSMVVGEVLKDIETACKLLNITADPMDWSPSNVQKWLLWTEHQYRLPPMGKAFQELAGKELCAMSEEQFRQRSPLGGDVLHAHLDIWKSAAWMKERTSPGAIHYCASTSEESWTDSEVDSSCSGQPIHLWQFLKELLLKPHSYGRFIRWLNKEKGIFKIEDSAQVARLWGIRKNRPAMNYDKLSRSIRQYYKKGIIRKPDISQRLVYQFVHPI
How it was run: as §1

ELK1 = biological target: T6, ELK1 (Homo sapiens, UniProt P19419 1-428)
T6 sequence: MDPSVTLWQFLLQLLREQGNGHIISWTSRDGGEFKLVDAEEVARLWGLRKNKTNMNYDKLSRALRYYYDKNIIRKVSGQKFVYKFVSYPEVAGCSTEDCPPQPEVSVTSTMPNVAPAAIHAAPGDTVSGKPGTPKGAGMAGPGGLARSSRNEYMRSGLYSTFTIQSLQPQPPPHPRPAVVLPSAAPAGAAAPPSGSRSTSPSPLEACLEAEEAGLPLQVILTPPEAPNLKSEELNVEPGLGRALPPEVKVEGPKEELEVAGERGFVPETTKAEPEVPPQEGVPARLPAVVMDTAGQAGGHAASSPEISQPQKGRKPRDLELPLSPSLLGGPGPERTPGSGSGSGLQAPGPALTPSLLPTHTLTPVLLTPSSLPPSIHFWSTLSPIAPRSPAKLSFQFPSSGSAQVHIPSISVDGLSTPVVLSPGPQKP
How it was run: as §1

GABPA = biological target: T7, GABPA (Homo sapiens, UniProt Q06546 1-454)
T7 sequence: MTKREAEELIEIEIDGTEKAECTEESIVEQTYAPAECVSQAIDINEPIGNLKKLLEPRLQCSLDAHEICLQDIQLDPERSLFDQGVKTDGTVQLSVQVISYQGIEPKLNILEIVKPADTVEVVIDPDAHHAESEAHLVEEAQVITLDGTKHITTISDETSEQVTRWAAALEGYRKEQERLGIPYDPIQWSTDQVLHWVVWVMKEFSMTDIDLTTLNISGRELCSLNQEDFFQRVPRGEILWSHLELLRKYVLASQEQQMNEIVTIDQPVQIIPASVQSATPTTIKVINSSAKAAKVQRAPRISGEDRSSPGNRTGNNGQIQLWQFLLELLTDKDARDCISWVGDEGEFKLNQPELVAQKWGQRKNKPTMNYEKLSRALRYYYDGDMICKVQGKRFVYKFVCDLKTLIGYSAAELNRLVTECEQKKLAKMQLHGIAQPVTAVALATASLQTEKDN
How it was run: as §1

ETV3L = biological target: T8, ETV3L (Homo sapiens, UniProt Q6ZN32 1-361)
T8 sequence: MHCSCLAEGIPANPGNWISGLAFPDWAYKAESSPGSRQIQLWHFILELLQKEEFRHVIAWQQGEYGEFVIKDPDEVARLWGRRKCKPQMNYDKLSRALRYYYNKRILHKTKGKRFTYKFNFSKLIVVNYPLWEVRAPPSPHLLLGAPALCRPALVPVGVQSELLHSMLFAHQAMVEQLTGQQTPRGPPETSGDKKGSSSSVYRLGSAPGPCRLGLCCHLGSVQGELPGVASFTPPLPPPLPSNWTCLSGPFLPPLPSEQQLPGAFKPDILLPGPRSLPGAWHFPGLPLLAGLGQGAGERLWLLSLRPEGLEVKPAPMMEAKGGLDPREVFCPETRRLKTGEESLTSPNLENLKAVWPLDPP
How it was run: as §1

ETV7 = biological target: T9, ETV7 (Homo sapiens, UniProt Q9Y603 1-341)
T9 sequence: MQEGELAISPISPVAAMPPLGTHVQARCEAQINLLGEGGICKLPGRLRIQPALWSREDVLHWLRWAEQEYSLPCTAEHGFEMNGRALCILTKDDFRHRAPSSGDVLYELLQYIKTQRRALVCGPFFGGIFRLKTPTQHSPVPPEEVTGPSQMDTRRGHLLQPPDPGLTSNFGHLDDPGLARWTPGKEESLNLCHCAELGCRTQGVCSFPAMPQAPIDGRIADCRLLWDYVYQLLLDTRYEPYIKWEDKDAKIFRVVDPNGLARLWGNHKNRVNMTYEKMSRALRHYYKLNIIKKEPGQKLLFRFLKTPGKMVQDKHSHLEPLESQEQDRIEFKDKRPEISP
How it was run: as §1

SPI1 = SPI1 (Homo sapiens, UniProt P17947 1-270)
How it was run: as §1

SPIB = SPIB (Homo sapiens, UniProt Q01892 1-262)
How it was run: as §1

CRX = CRX (Homo sapiens, UniProt O43186 1-299)
How it was run: as §1

ETS2 = biological target: T10, ETS2 (Homo sapiens, UniProt P15036 1-469)
T10 sequence: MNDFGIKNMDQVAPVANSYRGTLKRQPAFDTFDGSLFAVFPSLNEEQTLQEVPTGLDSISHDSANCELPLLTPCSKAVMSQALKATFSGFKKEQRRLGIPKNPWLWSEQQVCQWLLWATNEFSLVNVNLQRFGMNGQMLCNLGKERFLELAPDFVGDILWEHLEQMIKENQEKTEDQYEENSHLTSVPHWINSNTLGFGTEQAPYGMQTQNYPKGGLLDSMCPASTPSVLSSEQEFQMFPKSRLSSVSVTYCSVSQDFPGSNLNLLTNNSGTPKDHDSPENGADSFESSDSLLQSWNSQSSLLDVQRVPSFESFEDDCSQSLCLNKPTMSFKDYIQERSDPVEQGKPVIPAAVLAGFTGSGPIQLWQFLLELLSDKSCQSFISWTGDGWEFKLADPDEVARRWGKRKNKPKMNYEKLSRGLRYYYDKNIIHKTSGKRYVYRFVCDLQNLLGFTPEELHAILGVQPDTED
How it was run: as §1

ETV3 = biological target: T11, ETV3 (Homo sapiens, UniProt P41162-2 1-143)
T11 sequence: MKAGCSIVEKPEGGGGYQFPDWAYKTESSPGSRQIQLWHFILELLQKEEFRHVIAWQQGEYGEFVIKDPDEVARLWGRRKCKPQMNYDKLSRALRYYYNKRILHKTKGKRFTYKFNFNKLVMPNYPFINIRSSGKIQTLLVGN
How it was run: as §1

ETV6 = ETV6 (Homo sapiens, UniProt P41212 1-452)
How it was run: as §1

ELF1, sequence (P32519 whole entry, the tested form may be a part): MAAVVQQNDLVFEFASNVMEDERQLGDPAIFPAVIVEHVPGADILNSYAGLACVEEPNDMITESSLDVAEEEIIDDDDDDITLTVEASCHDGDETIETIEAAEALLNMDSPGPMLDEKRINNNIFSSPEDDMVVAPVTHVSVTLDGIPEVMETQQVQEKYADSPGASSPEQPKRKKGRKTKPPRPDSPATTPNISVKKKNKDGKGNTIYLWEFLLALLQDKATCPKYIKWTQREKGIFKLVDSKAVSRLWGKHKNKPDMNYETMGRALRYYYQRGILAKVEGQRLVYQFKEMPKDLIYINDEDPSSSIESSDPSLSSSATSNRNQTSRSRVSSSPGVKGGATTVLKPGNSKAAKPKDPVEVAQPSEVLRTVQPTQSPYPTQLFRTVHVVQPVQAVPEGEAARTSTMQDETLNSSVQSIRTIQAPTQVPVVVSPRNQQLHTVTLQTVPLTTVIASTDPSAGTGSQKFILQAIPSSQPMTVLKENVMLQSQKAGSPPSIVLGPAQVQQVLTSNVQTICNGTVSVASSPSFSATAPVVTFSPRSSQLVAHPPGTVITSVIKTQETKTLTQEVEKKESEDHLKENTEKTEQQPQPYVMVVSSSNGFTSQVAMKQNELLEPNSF
CRX, sequence (O43186 whole entry): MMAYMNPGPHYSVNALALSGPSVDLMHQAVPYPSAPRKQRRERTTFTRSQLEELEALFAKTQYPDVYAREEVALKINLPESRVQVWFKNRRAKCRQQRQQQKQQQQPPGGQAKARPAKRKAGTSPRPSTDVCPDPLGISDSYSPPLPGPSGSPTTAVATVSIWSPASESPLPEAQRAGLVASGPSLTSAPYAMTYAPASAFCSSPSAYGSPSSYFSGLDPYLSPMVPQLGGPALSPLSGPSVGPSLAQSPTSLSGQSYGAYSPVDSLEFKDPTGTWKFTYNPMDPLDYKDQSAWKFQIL
SPIB, sequence (Q01892 whole entry): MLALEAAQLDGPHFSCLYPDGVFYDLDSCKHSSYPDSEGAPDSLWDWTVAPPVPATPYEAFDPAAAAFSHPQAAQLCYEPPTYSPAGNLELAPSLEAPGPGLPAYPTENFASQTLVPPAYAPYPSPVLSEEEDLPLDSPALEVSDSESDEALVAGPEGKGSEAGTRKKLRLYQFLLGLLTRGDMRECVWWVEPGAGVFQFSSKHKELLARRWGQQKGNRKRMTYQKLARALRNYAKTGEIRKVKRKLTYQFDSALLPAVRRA
ETV1, sequence (P50549 whole entry): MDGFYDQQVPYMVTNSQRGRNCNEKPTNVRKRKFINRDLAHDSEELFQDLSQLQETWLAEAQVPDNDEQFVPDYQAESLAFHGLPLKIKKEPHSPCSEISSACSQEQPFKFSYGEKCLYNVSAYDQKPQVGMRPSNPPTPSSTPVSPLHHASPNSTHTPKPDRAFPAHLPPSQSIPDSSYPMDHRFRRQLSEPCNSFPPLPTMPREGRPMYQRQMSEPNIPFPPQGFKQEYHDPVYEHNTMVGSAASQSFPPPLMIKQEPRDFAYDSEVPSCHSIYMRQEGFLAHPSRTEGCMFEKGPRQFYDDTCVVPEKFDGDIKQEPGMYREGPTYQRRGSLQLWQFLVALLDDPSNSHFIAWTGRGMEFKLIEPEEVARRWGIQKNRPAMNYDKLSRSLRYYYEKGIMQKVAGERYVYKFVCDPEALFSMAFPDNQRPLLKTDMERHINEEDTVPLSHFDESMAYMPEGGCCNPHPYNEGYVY
ETV6, sequence (P41212 whole entry): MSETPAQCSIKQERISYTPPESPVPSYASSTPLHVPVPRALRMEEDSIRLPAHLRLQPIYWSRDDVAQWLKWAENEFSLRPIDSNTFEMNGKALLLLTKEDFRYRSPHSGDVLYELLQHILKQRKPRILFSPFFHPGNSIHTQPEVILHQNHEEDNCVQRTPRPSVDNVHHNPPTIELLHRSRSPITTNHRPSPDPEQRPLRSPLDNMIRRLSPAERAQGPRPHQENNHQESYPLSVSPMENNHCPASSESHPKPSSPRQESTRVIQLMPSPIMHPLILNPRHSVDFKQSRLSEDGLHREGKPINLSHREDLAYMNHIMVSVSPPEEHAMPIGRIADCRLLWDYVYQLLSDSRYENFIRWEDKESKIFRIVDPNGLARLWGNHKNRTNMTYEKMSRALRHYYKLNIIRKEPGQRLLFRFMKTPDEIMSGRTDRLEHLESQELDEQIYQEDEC

**Q.** With GATACC as the sequence, how does the binding signal (ELF1) read?
**A.** 1.04 fold enrichment (6-mer frequency, TF over GST control)

**Q.** What about the binding signal (EHF) of the same sequence?
**A.** 1 fold enrichment (6-mer frequency, TF over GST control)

**Q.** What about the binding signal (ELK4) of the same sequence?
**A.** 1.01 fold enrichment (6-mer frequency, TF over GST control)

**Q.** And the binding signal (ETV2)?
**A.** 1 fold enrichment (6-mer frequency, TF over GST control)

**Q.** What about the binding signal (ELF3) of the same sequence?
**A.** 1 fold enrichment (6-mer frequency, TF over GST control)

**Q.** And the binding signal (ETV1)?
**A.** 1 fold enrichment (6-mer frequency, TF over GST control)

**Q.** What about the binding signal (SPDEF) of the same sequence?
**A.** 1.04 fold enrichment (6-mer frequency, TF over GST control)

**Q.** Which binding signal (ELK1) does the source give for AGATGT here?
**A.** 1 fold enrichment (6-mer frequency, TF over GST control)

**Q.** What about the binding signal (GABPA) of the same sequence?
**A.** 1.01 fold enrichment (6-mer frequency, TF over GST control)

**Q.** What about the binding signal (ELF3) of the same sequence?
**A.** 1.04 fold enrichment (6-mer frequency, TF over GST control)

**Q.** And the binding signal (ETV3L)?
**A.** 1 fold enrichment (6-mer frequency, TF over GST control)

**Q.** What about the binding signal (ETV7) of the same sequence?
**A.** 1.04 fold enrichment (6-mer frequency, TF over GST control)

**Q.** What does the source list for ATAACG?
**A.** binding signal (ELK1): 1.04 fold enrichment (6-mer frequency, TF over GST control); binding signal (GABPA): 1 fold enrichment (6-mer frequency, TF over GST control); binding signal (SPI1): 1.01 fold enrichment (6-mer frequency, TF over GST control); binding signal (SPIB): 1.01 fold enrichment (6-mer frequency, TF over GST control); binding signal (CRX): 1 fold enrichment (6-mer frequency, TF over GST control); binding signal (ETS2): 1.05 fold enrichment (6-mer frequency, TF over GST control); binding signal (ETV3): 1.05 fold enrichment (6-mer frequency, TF over GST control); binding signal (ETV6): 1.03 fold enrichment (6-mer frequency, TF over GST control)
